# ROS inducer – ROS inducers in U2OS cancer cells, primary screen, cell-based, H2DCF-DA fluorescence | 46,000 tested, 2% active | ROS induction (% of piperlongumine), % at 10 µM | U2OS ROS induction; in the data active means ROS induction above about 79%, passing the limit was not always enough;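 further: 0% = DMSO vehicle median and 100% = reference compound median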
# YB-1 expression – inhibitors of YB-1 gene expression, primary screen, cell-based, fluorescence; AID 434959, 2010; U2OS, qRT-PCR YB-1 vs CDIP delta delta Cp, 16 h; stronger effect = higher value; zero = DMSO, each unit about twofold; 30,000 tested, 0.37% active; delta delta Cp (YB-1 minus CDIP) (concentration not given with the values);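 active means delta delta Cp rounded down to an integer at or above 3, about 3 SD of DMSO wells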;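 further: higher means less YB-1 transcript or more CDIP transcript relative to DMSO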
# The depositor's hits bear a star; . = not tested or not shown. In the library only some 2.3% were active in any assay of this set; here they are far more common.
SMILES,ROS inducer,YB-1 expression
Cc1noc(C)c1NC(=O)N(C)C[C@@H]1Oc2ccc(NC(=O)NC3CCCCC3)cc2CC(=O)N([C@H](C)CO)C[C@H]1C,2,-0.13
CN1C(=O)C(C)(C)c2cc(S(=O)(=O)NCCN3CCN(c4ccccc4F)CC3)ccc21,0,.
C[C@H]1CN([C@@H](C)CO)C(=O)c2cccc(NC(=O)c3nc4ccccc4s3)c2O[C@H]1CN(C)Cc1ccc(C(=O)Nc2ccccc2N)cc1,172*,0.19
C[C@H](CO)N1C[C@H](C)[C@@H](CN(C)Cc2ccccc2)Oc2c(cccc2N(C)C)C1=O,-7,-0.063
Cc1oc2c(c1C(=O)NCCc1ccccc1)C(=O)c1ccccc1C2=O,-11,-0.34
COc1ccc(NC(=O)Nc2ccc3c(c2)CC(=O)N([C@H](C)CO)C[C@@H](C)[C@H](CN(C)Cc2ccc(C(F)(F)F)cc2)O3)cc1,11,-0.18
C[C@H](CO)N1C[C@H](C)[C@H](CN(C)Cc2cccc(C(F)(F)F)c2)Oc2ncc(-c3cccc(F)c3)cc2C1=O,49,0.12
Cc1cc(C)c(NC(=O)c2cc(S(=O)(=O)N3CCc4ccccc43)ccc2F)c(C)c1,11,.
O=C(CC1Sc2ccccc2NC1=O)Nc1ccccc1[N+](=O)[O-] (configuration not stated),2,.
O=C(NCc1ccco1)c1cnn2c(C(F)F)cc(-c3ccccc3)nc12,193*,.
C[C@@H]1CN([C@@H](C)CO)C(=O)c2cccc(NC(=O)Nc3ccccc3)c2O[C@H]1CN(C)Cc1ccc(Oc2ccccc2)cc1,105*,-0.21
CCCSc1nnc(Cn2c(=O)sc3ccccc32)n1-c1ccccc1,-10,.
C[C@H](CO)N1C[C@H](C)[C@H](CN(C)Cc2ccc(Cl)c(Cl)c2)Oc2ccc(NC(=O)CCC(F)(F)F)cc2CC1=O,151*,0.14
O=c1cc(N2CCOCC2)oc2c1ccc1ccccc12,-2,-0.33
Cc1ccc(S(=O)(=O)N(C)C[C@@H]2Oc3ccc(NC(=O)Nc4cccc5ccccc45)cc3CC(=O)N([C@@H](C)CO)C[C@@H]2C)cc1,31,0.48
C[C@H](CO)N1C[C@H](C)[C@H](CN(C)C(=O)Nc2ccccc2)Oc2ncc(-c3cccc(C(F)(F)F)c3)cc2C1=O,98*,0.088
Cn1c(SCC(=O)c2ccc(Br)cc2)nnc1-c1cccc([N+](=O)[O-])c1,12,.
C[C@@H]1CN([C@H](C)CO)C(=O)Cc2cc(NC(=O)C3CCCCC3)ccc2O[C@@H]1CN(C)Cc1ccc2c(c1)OCO2,141*,0.61
C[C@@H]1CN([C@@H](C)CO)C(=O)c2cc(NC(=O)Nc3ccc(C(F)(F)F)cc3)ccc2O[C@H]1CN(C)C(=O)Nc1ccc(F)cc1,-4,-0.012
COCCOC(=O)N1C(=O)[C@@]2(c3ccccc31)[C@H](C(N)=O)[C@H]1C(=O)O[C@H](c3ccccc3)[C@H](c3ccccc3)N1[C@@H]2c1ccc(O)cc1,3,0.17
CN(C)c1nc(Cl)nc(N(C#N)CN2C(=O)c3ccccc3C2=O)n1,168*,0.22
C[C@H]1CN([C@@H](C)CO)C(=O)c2cc(NS(=O)(=O)c3cccs3)ccc2O[C@H]1CN(C)Cc1ccc(Oc2ccccc2)cc1,2,-0.082
COc1ccc(CN(C)C[C@H]2Oc3ccc(NS(=O)(=O)c4ccc(Cl)cc4)cc3C(=O)N([C@H](C)CO)C[C@@H]2C)cc1,147*,0.044
C[C@H](CO)N1C[C@H](C)[C@@H](CN(C)Cc2ccc(C(=O)Nc3ccccc3N)cc2)Oc2c(NC(=O)Nc3ccccc3)cccc2C1=O,46,0.044
C=CCNC(=O)[C@@H]1[C@H]2C(=O)O[C@H](c3ccccc3)[C@H](c3ccccc3)N2[C@H](c2ccc(OCCO)cc2)[C@@]12C(=O)N(C(=O)OCCOC)c1ccc(C#CCC(C(=O)OC)C(=O)OC)cc12,132*,0.032
SMILES,ROS inducer,YB-1 expression
C[C@H](CO)N1C[C@H](C)[C@H](CN(C)Cc2ccc(Oc3ccccc3)cc2)Oc2c(NC(=O)Nc3ccc(F)cc3)cccc2C1=O,12,-0.48
CCOC(=O)c1c(-c2cccs2)csc1/N=C/c1c(O)n(C)c2ccccc12,3,.
COc1ccc(S(=O)(=O)Nc2ccc3c(c2)C(=O)N([C@H](C)CO)C[C@H](C)[C@H](CN(C)Cc2ccc(C(=O)Nc4ccccc4N)cc2)O3)cc1,0,-0.46
CC(C)(C)OC(=O)Nc1ccc(/C=N/NC(=O)c2ccccn2)cc1,-4,0.28
C[C@@H]1CN([C@H](C)CO)C(=O)Cc2cc(NS(=O)(=O)c3ccccc3)ccc2O[C@H]1CN(C)C(=O)Nc1ccc(C(F)(F)F)cc1,18,0.27
c1ccc(Cn2ccc3ccccc32)cc1,12,0.048
Cc1cc(C)c(OCC(=O)Nc2cccc(NC(=O)c3ccco3)c2)c(Br)c1,176*,.
Cc1noc(C)c1NC(=O)Nc1ccc2c(c1)CC(=O)N([C@H](C)CO)C[C@H](C)[C@H](CN(C)Cc1ccc3c(c1)OCO3)O2,4,-0.054
Cc1ccc(S(=O)(=O)CCSc2sc(C#N)c3c2C(=O)CC(C)(C)C3)cc1,125*,0.079
Cc1c(Cl)cccc1NC(=O)CSc1nc2sc3c(c2c(=O)[nH]1)CCCC3,-1,.
COc1ccc(-c2nnc(SCC(=O)n3c4c(c5c3CCCC5)CCCC4)n2C)cc1,-4,.
COCCOC(=O)N1C(=O)[C@@]2(c3cc(C#CCCO)ccc31)[C@H](c1ccccc1OCCO)N1[C@H](c3ccccc3)[C@H](c3ccccc3)OC(=O)[C@H]1[C@@H]2C(=O)N1CCc2cc(OC)c(OC)cc2C1,95*,-0.078
C[C@@H]1CN([C@H](C)CO)C(=O)c2cc(NC(=O)CCN3CCOCC3)ccc2O[C@H]1CN(C)S(=O)(=O)c1ccccc1,-9,20*
C[C@@H]1CN([C@@H](C)CO)C(=O)c2cc(NC(=O)Nc3ccc4c(c3)OCO4)ccc2O[C@@H]1CN(C)C(=O)NC1CCCCC1,-5,-0.11
C=CCNC(=O)[C@@H]1[C@H]2C(=O)O[C@H](c3ccccc3)[C@H](c3ccccc3)N2[C@H](c2ccccc2OCCO)[C@@]12C(=O)N(C(=O)OCCOC)c1ccc(C#CC3(O)CCCCCC3)cc12,98*,-0.13
CS/C(NC1CCCCC1)=C(/C#N)S(=O)(=O)c1ccc(Cl)cc1,45,-0.0051
